Of roughly 7,900 targets only a part is listed; those with a hit were picked by preference. About 0.6% of all pairs of compound and target were hits.
What was measured:
Test in all cases: log2 fold change, soluble protein after heating vs DMSO (PISA); higher = thermal stabilisation; K562 cells, 10 uM, 30 min; active = over 0.2 and 3.5 SD of the protein, either way, in both replicates (recomputed)
[1] = compound: CC1=C(C=C(C=C1)NC(=O)C2=CC(=CC=C2)C(C)(C)C#N)NC3=CC4=C(C=C3)N=CN(C4=O)C
In short: (§1)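 Values are thermal stability changes relative to control samples and are taken from duplicates. They are stated as log2 fold changes. Before quantification by TMTpro 16plex LC-MS/MS with equalised channel sums, K562 cells at 2×10^6 cells/mL were treated with 10 μM compound for 30 min, heated in aliquots for 3 min across 48°C-58°C, pooled, extracted in PBS with 0.5% NP-40 at 4°C, and centrifuged at 21,000xg for 90 min to give the soluble supernatant.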

[2] = compound: CC1=C(C=C(C=C1)NC(=O)C2=CC(=CC=C2)N(C)C)NC(=O)C3=CC=C(C=C3)O
In short: as §1

[3] = compound: CC1=CC=C(C=C1)SC2=C3C=C(SC3=CN=C2)C(=O)N
In short: as §1

[4] = compound: CC1=NC(=CC=C1)C2=C(N=C(N2)C(C)(C)C)C3=CC4=NC=CN=C4C=C3
In short: as §1

Nexturastat A = compound: CCCCN(Cc1ccc(C(=O)NO)cc1)C(=O)Nc1ccccc1 [Nexturastat A]
In short: as §1

vemurafenib = compound: CCCS(=O)(=O)Nc1ccc(F)c(C(=O)c2c[nH]c3ncc(-c4ccc(Cl)cc4)cc23)c1F [vemurafenib]
In short: as §1

[5] = compound: CCCS(=O)(=O)Nc1ccc(F)c(C(=O)c2c[nH]c3ncc(Cl)cc23)c1F
In short: as §1

[6] = compound: CCCc1cc(C)[nH]c(=O)c1CNC(=O)c1cc(-c2ccnc(N3CCN(C)CC3)c2)cc2c1cnn2C(C)C
In short: as §1

givinostat = compound: CCN(CC)Cc1ccc2cc(COC(=O)Nc3ccc(C(=O)NO)cc3)ccc2c1 [givinostat]
In short: as §1

barasertib = compound: CCN(CCCOc1ccc2c(Nc3cc(CC(=O)Nc4cccc(F)c4)[nH]n3)ncnc2c1)CCOP(=O)(O)O [barasertib]
In short: as §1

[7] = compound: CC[C@@H]1C(=O)N(C)c2cnc(Nc3ccc(C(=O)NC4CCN(C)CC4)cc3OC)nc2N1C1CCCC1
In short: as §1

volasertib = compound: CC[C@@H]1C(=O)N(C)c2cnc(Nc3ccc(C(=O)N[C@H]4CC[C@H](N5CCN(CC6CC6)CC5)CC4)cc3OC)nc2N1C(C)C [volasertib]
In short: as §1

[8] = compound: CC[C@H](C)N1C=C(C2=C(C=C(C=C21)C3=CN=C(C=C3)N4CCNCC4)C(=O)NCC5=C(C=C(NC5=O)C)C)C
In short: as §1

epoxomicin = compound: CC[C@H](C)[C@@H](C(=O)N[C@@H]([C@@H](C)O)C(=O)N[C@@H](CC(C)C)C(=O)[C@]1(CO1)C)NC(=O)[C@H]([C@@H](C)CC)N(C)C(=O)C [epoxomicin]
In short: as §1

[9] = compound: CCn1c(C(=O)N(C2CC2)C2CC2)cc2c3c(ncn3C)c(Nc3cc(C)n(C)n3)nc21
In short: as §1

[10] = compound: CN(C)CC(=O)Nc1ccc2[nH]c(=O)c3ccccc3c2c1
In short: as §1

rosiglitazone = compound: CN(CCOC1=CC=C(C=C1)C[C@H]2C(=O)NC(=O)S2)C3=CC=CC=N3 (racemic) [rosiglitazone]
In short: as §1

[11] = compound: CCn1cc(-c2ccnc3[nH]c(-c4cccc(CN(C)C)c4)cc23)c(-c2ccc(NC(=O)N(C)C)cc2)n1
In short: as §1

[12] = compound: CN1CCC(CNc2ccc3ncc(-c4cccc(OC(F)(F)F)c4)n3n2)CC1
In short: as §1

[13] = compound: CN1C2=C(C3=C1C(=O)N(N=C3)CC4=CC(=CC=C4)N)SC(=C2)S(=O)C
In short: as §1

Chain of UniProt Q12996 (Q12996 whole entry, looked up): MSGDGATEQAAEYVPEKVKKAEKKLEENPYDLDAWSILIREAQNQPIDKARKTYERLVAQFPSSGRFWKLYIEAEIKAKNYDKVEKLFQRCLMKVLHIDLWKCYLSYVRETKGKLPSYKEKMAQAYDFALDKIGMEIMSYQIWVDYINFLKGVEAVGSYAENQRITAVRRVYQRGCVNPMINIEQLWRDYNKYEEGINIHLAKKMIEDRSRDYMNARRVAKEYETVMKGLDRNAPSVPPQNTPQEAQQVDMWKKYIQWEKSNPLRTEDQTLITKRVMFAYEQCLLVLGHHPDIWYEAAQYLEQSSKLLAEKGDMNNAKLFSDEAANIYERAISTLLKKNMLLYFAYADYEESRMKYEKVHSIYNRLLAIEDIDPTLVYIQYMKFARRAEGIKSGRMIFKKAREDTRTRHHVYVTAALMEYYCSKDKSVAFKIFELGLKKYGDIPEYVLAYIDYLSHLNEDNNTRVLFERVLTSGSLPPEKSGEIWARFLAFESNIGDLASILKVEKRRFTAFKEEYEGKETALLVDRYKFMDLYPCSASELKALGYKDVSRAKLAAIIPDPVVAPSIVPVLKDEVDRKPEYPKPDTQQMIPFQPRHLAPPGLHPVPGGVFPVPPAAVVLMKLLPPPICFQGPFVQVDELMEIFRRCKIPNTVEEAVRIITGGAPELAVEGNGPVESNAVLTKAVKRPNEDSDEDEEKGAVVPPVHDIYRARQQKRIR
Chain of UniProt Q53ET0 (Q53ET0 whole entry, looked up): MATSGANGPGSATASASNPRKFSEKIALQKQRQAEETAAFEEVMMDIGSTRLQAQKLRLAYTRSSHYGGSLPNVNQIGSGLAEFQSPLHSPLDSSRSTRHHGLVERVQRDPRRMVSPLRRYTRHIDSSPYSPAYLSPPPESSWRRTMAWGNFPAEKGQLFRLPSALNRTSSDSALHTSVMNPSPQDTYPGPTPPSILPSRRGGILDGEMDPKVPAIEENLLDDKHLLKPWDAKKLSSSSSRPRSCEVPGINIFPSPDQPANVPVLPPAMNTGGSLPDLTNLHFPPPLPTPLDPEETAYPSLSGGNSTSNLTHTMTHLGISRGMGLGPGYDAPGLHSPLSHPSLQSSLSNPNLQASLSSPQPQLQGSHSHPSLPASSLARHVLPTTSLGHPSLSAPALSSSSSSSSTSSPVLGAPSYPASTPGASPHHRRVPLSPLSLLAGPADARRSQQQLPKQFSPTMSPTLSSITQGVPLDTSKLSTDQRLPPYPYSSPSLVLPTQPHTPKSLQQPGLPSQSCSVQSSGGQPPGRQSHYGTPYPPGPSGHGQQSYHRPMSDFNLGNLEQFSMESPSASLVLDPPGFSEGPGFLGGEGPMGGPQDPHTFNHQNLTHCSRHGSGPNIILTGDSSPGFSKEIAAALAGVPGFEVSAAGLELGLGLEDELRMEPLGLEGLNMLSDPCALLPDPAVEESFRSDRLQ
Chain of UniProt P51798 (P51798 whole entry, looked up): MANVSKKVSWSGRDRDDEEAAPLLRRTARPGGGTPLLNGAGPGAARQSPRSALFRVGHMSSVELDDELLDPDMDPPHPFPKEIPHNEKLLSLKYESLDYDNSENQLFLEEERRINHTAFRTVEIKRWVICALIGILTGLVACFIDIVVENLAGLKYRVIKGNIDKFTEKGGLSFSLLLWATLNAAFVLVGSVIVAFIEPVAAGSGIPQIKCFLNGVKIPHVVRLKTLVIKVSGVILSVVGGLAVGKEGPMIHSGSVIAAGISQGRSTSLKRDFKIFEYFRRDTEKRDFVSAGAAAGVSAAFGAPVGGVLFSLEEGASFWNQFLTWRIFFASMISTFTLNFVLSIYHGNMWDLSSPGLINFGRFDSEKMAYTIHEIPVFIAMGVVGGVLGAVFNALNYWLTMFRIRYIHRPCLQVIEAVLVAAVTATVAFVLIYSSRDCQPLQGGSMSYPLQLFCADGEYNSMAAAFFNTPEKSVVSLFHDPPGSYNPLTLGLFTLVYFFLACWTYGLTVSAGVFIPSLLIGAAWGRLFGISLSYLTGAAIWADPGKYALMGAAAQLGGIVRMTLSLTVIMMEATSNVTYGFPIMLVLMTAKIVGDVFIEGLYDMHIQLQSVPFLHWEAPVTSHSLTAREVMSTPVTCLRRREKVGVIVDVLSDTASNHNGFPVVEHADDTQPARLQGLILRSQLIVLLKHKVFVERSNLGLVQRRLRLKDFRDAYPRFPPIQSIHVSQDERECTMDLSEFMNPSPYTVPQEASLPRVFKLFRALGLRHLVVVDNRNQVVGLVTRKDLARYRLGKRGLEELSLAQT
Chain of UniProt Q9NRR8 (Q9NRR8 whole entry, looked up): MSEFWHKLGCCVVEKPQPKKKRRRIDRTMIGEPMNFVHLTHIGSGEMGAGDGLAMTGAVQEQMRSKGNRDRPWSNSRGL
Chain of UniProt Q13901 (Q13901 whole entry, looked up): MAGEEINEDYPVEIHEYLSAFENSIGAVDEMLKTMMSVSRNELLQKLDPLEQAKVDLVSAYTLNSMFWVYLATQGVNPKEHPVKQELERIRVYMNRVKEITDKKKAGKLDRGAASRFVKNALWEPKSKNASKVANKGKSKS
Chain of UniProt Q9P031 (Q9P031 whole entry, looked up): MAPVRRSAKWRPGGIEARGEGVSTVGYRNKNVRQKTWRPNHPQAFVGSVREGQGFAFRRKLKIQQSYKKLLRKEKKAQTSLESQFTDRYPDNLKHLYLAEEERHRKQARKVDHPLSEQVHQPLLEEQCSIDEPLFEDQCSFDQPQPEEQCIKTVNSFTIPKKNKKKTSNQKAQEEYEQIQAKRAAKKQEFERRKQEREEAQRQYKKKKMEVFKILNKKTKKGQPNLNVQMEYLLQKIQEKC
Chain of UniProt Q14839 (Q14839 whole entry, looked up): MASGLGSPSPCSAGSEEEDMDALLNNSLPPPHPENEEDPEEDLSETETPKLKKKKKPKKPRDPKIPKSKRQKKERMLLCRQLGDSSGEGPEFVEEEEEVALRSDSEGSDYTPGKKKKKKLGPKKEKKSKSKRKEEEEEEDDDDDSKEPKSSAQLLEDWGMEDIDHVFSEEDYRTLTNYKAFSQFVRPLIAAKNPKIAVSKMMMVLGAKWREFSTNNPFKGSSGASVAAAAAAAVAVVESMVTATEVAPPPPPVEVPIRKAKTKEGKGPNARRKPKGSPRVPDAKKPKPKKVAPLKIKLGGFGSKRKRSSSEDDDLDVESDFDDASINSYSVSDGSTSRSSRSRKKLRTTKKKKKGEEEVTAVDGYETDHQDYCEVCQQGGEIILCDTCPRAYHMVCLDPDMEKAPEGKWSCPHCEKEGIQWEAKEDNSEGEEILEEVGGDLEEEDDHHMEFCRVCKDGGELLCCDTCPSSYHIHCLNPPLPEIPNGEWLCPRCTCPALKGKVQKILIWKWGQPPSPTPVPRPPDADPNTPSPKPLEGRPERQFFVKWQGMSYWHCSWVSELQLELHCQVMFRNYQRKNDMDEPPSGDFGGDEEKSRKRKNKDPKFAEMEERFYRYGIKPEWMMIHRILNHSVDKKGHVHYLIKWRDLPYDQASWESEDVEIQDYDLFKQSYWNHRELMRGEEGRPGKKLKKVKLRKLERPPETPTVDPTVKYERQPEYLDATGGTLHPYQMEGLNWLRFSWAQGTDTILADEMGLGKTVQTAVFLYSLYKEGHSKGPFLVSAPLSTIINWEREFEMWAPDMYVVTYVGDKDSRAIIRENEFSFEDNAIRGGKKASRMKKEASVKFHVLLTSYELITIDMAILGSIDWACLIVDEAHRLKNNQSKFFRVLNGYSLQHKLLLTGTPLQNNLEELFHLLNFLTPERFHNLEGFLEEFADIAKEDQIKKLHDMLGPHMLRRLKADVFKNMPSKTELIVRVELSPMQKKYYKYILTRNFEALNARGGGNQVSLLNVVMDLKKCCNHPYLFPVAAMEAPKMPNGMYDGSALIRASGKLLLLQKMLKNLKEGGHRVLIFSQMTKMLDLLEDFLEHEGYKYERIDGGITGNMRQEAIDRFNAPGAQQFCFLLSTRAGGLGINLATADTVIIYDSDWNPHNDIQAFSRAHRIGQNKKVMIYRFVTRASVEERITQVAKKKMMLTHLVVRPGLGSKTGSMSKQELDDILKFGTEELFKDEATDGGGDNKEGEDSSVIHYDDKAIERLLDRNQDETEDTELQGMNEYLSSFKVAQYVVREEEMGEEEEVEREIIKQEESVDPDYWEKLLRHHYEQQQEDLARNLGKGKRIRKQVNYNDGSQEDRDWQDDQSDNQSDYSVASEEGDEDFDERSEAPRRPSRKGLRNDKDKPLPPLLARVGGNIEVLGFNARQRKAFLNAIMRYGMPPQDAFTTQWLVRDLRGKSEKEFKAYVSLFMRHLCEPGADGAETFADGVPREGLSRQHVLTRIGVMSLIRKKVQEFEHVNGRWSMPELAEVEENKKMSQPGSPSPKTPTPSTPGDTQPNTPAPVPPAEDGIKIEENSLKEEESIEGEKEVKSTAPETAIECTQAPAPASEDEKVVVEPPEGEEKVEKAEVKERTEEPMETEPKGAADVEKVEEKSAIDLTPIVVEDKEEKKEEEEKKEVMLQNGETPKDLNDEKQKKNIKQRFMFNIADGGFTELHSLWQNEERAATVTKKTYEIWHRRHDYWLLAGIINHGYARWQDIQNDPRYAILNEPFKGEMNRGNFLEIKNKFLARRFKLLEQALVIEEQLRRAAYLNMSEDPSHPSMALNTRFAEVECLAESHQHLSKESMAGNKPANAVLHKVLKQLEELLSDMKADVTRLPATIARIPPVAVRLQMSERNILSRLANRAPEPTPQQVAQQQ

Target | log2 fold change [1] | log2 fold change [2] | log2 fold change [3] | log2 fold change [4] | log2 fold change (Nexturastat A) | log2 fold change (vemurafenib) | log2 fold change [5] | log2 fold change [6] | log2 fold change (givinostat) | log2 fold change (barasertib) | log2 fold change [7] | log2 fold change (volasertib) | log2 fold change [8] | log2 fold change (epoxomicin) | log2 fold change [9] | log2 fold change [10] | log2 fold change (rosiglitazone) | log2 fold change [11] | log2 fold change [12] | log2 fold change [13]
CRTC2 (UniProt Q53ET0) | 0.055 (inactive) | 0.055 (inactive) | -0.051 (inactive) | 0.017 (inactive) | -0.03 (inactive) | 0.039 (inactive) | 0.031 (inactive) | 0.103 (inactive) | 0.181 (inactive) | 0.062 (inactive) | 0.014 (inactive) | 0.016 (inactive) | 0.061 (inactive) | 0.098 (inactive) | -0.023 (inactive) | -0.009 (inactive) | -0.043 (inactive) |  |  | 
C1D (UniProt Q13901) | 0.058 (inactive) | 0.002 (inactive) | -0.015 (inactive) | -0.045 (inactive) | -0.053 (inactive) | -0.046 (inactive) | -0.175 (inactive) | -0.019 (inactive) | -0.002 (inactive) | 0.104 (inactive) | 0.088 (inactive) | 0.076 (inactive) | -0.034 (inactive) | 0.02 (inactive) | 0 (inactive) | -0.127 (inactive) | -0.008 (inactive) | -0.021 (inactive) | 0.096 (inactive) | 
CPSF1 (UniProt Q10570) | -0.017 (inactive) | 0 (inactive) | -0.123 (inactive) | -0.083 (inactive) | 0.453 (active) | -0.115 (inactive) | 0.014 (inactive) | -0.005 (inactive) | 0.058 (inactive) | -0.024 (inactive) | 0.053 (inactive) | -0.105 (inactive) | 0.031 (inactive) | -0.038 (inactive) | -0.02 (inactive) | -0.104 (inactive) | 0.011 (inactive) | 0.026 (inactive) | 0.165 (inactive) | 0.116 (inactive)
CDC42SE1 (UniProt Q9NRR8) | 0.132 (inactive) | 0.059 (inactive) | 0.016 (inactive) | -0.09 (inactive) | -0.115 (inactive) | -0.007 (inactive) | 0.051 (inactive) | -0.705 (inactive) | -0.236 (inactive) | 0.071 (inactive) | -0.995 (active) | -2.6 (active) | -0.127 (inactive) | 0.031 (inactive) | 0.029 (inactive) | 0.05 (inactive) | -0.017 (inactive) |  |  | -0.074 (inactive)
CCDC59 (UniProt Q9P031) | -0.067 (inactive) | -0.017 (inactive) | -0.144 (inactive) | -0.213 (inactive) | 0.549 (active) | -0.037 (inactive) | 0.008 (inactive) | 0.113 (inactive) | 0.086 (inactive) | -0.013 (inactive) | 0.065 (inactive) | 0.186 (inactive) | -0.006 (inactive) | -0.067 (inactive) | -0.013 (inactive) | -0.08 (inactive) | -0.064 (inactive) | 0.088 (inactive) | 0.176 (inactive) | 0.394 (inactive)
CHD4 isoform 2 (UniProt Q14839) | 0.011 (inactive) | -0.028 (inactive) | 0.062 (inactive) | -0.014 (inactive) | 0.087 (inactive) | 0.068 (inactive) | 0.116 (inactive) | 0.101 (inactive) | 0.154 (inactive) | 0.121 (inactive) | -0.124 (inactive) | -0.382 (inactive) | 0.158 (inactive) | 0.069 (inactive) | -0.051 (inactive) | 0.048 (inactive) | 0.058 (inactive) | 0.098 (inactive) | -0.073 (inactive) | 0.1 (inactive)
CLCN7 (UniProt P51798) | 0.027 (inactive) | -0.026 (inactive) | 0.029 (inactive) | 0.006 (inactive) | -0.07 (inactive) | 0.001 (inactive) | 0.038 (inactive) | -0.068 (inactive) | -0.007 (inactive) | -0.015 (inactive) | -0.338 (active) | -0.297 (inactive) | 0.031 (inactive) | -0.001 (inactive) | -0.022 (inactive) | -0.01 (inactive) | 0.049 (inactive) | -0.047 (inactive) | -1.05 (active) | 0.009 (inactive)
CSTF3 (UniProt Q12996) | -0.038 (inactive) | 0.014 (inactive) | -0.005 (inactive) | 0.006 (inactive) | -0.072 (inactive) | -0.005 (inactive) | -0.008 (inactive) | -0.029 (inactive) | -0.05 (inactive) | 0.007 (inactive) | 0.061 (inactive) | 0.091 (inactive) | -0.028 (inactive) | -0.029 (inactive) | 0 (inactive) | -0.002 (inactive) | 0.003 (inactive) | -0.038 (inactive) | 0.13 (inactive) | -0.048 (inactive)
CASP8 isoform 9 (UniProt Q14790) | -0.054 (inactive) | -0.092 (inactive) | 0.017 (inactive) | -0.049 (inactive) | 0.064 (inactive) | 0 (inactive) | 0.177 (inactive) | 0.114 (inactive) | 0.115 (inactive) | 0 (inactive) | 0.025 (inactive) | -0.489 (active) | 0.065 (inactive) | 0.052 (inactive) | 0.025 (inactive) | 0 (inactive) | -0.034 (inactive) | -0.019 (inactive) | -0.082 (inactive) | -0.026 (inactive)

Reference: the supplement of paper PMC10849652
